IDE exosite FP = displaces the probe from the exo-site of human IDE | P14735 | purified IDE, FL-6b probe fluorescence polarization; active compounds read low | z-score at 20 µM | actives 6.3% (n = 17,000) | AID 1259349;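 active = z-score of -3 or lower, meaning strong loss of probe binding signal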;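 also: His-tagged human IDE residues 42-1019 made in E. coli with 30 nM FL-6b probe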
Target sequence (P14735 42-1019 limits assumed): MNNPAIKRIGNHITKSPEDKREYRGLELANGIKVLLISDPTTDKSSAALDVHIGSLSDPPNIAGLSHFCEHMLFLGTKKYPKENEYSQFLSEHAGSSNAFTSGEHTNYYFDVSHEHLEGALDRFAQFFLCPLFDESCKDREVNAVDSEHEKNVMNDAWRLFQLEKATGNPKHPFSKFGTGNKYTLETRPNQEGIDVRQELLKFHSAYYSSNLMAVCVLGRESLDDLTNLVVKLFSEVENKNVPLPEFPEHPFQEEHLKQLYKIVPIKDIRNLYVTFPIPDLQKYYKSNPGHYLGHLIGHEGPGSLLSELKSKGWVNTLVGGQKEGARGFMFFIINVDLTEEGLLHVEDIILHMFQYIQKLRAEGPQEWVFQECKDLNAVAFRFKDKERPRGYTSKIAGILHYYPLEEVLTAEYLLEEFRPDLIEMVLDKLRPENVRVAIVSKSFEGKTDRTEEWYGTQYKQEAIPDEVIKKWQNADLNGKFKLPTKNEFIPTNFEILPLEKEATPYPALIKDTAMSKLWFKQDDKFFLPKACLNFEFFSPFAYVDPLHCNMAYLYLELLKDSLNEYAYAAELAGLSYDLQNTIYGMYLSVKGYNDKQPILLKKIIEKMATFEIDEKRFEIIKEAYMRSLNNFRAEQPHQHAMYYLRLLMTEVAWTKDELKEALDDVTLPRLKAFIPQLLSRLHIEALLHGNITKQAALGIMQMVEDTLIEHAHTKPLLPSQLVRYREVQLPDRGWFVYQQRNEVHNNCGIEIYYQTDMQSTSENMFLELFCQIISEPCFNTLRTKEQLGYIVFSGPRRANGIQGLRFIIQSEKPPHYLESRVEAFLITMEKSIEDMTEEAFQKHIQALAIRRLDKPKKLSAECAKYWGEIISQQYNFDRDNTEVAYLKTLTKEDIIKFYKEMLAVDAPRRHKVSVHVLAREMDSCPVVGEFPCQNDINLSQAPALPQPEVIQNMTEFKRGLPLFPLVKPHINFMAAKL
An asterisk follows results filed as active; ! = not active in a repeat. This excerpt belongs to a sample that is enriched for hits.

SMILES | IDE exosite FP
OC[C@H]1[C@H](c2ccc(-c3ccccc3F)cc2)[C@@H]2CN(Cc3cccnc3)CCCCN12 | 2.57
COCC(=O)N1CC(=O)N2[C@H](C1)[C@H](c1ccc(C#CC3CCCC3)cc1)[C@@H]2CO | 0.502
Cc1ccccc1-c1ccc(C2[C@@H]3CN(Cc4cocn4)C[C@H]2N3)cc1 (stereo partly specified) | -3.01*!
CCC(=O)N1CC(=O)N2[C@H](C1)[C@@H](c1ccc(C#Cc3cccc(OC)c3)cc1)[C@@H]2CO | -6.54*
COc1ccccc1C#Cc1ccc([C@@H]2[C@@H](CO)N3CCCCN(S(C)(=O)=O)C[C@H]23)cc1 | -5.62*
C/C=C/c1ccc([C@@H]2[C@H](CO)N3CCCCN(C(=O)Nc4cc(F)ccc4F)C[C@@H]23)cc1 | 1.16
O=C(c1ccccc1)N1CC(=O)N2[C@@H](CO)[C@H](c3ccc(/C=C/c4ccccc4)cc3)[C@@H]2C1 | -3.39*
Cc1ccccc1-c1ccc([C@H]2[C@H]3CN(C(=O)Nc4ccc(F)cc4)CCCCN3[C@H]2CO)cc1 | 3.39
O=C(c1ccccc1)N1CC(=O)N2[C@H](CO)[C@H](c3ccc(C#CCC4CCCC4)cc3)[C@@H]2C1 | 3.61
Cc1ccccc1-c1ccc([C@H]2[C@@H](CO)N3CCCCN(C(=O)Nc4ccc(F)cc4)C[C@@H]23)cc1 | -1.63
O=C(c1ccc2c(c1)OCO2)N1CC(=O)N2[C@H](CO)[C@@H](c3ccc(C#Cc4ccccc4)cc3)[C@H]2C1 | 2.88
CC(C)CC#Cc1ccc([C@H]2[C@@H](CO)N3C(=O)CN(C(=O)CN4CCOCC4)C[C@@H]23)cc1 | 1.65
O=C(C1CCCCC1)N1CC(=O)N2[C@@H](CO)[C@H](c3ccc(C#Cc4cccc(F)c4)cc3)[C@@H]2C1 | 0.212
O=C(c1ccccn1)N1CC(=O)N2[C@H](C1)[C@H](c1ccc(-c3cccc(F)c3)cc1)[C@@H]2CO | 3.08
OC[C@H]1[C@H](c2ccc(-c3ccccc3F)cc2)[C@@H]2CN(Cc3cncnc3)CCCCN12 | 2.23
COc1cccc(-c2ccc([C@H]3[C@@H](CO)N4CCCCN(CC5CC5)C[C@H]34)cc2)c1 | -5.14*
O=C(N[C@H]1C=C[C@H](CC(=O)N2CCN(c3ccccc3)CC2)O[C@@H]1CO)c1ccccc1 | 3
Cc1ccccc1-c1ccc([C@H]2[C@H](CO)N3C(=O)CN(C(=O)c4ccc(F)cc4)C[C@@H]23)cc1 | -16.5*
O=C(NC1CCCC1)N1CCCCN2[C@@H](CO)[C@@H](c3ccc(/C=C/c4ccccc4)cc3)[C@@H]2C1 | -8.36*
O=C(C[C@H]1C=C[C@H](NC(=O)Nc2cccc(F)c2)[C@H](CO)O1)NCC1CCCCC1 | 0.297
COCCN(C[C@H]1[C@H](c2ccccc2)[C@@H](CO)N1C(=O)C1CC1)C(C)=O | 0.176
COc1ccc(NC(=O)N2CCC3(CC2)CN(C(=O)c2cccnc2)[C@H](CO)c2[nH]c4cc(OC)ccc4c23)cc1 | -1.17
O=C(c1cccc(F)c1)N1CC(=O)N2[C@H](CO)[C@@H](c3ccc(-c4ccccc4)cc3)[C@H]2C1 | 0.81
CC(C)NC(=O)N1CCCCN2[C@H](CO)[C@H](c3ccc(Br)cc3)[C@@H]2C1 | 2.41
COc1ccc(-c2ccc([C@H]3[C@@H](CO)N4C(=O)CN(C(=O)Cc5ccccn5)C[C@@H]34)cc2)cc1 | 0.654
SMILES | IDE exosite FP
O=C(CN1CCOCC1)N1CCCCN2[C@@H](CO)[C@H](c3ccc(C#Cc4ccccc4F)cc3)[C@@H]2C1 | -8.97*
COCC(=O)N1CCCCN2[C@H](C1)[C@@H](c1ccc(-c3cccc(C)c3)cc1)[C@@H]2CO | -4.95*
CC(=O)N1CC(=O)N2[C@H](CO)[C@@H](c3ccc(-c4ccncc4)cc3)[C@@H]2C1 | -0.35
Cc1ccccc1-c1ccc([C@H]2[C@@H](CO)N3C(=O)CN(C(=O)Nc4ccc(F)cc4)C[C@@H]23)cc1 | -10.1*
CN1c2ccc(-c3cccc(C#N)c3)cc2[C@@H]2[C@@H](CCN2C(=O)CN2CCOCC2)[C@H]1CO | 1.49
CCCC#Cc1cnc2c(c1)C(=O)N([C@@H](C)CO)C[C@@H](C)[C@@H](CN(C)C(=O)Nc1cc(F)ccc1F)O2 | -0.0439
CN(C[C@H]1[C@@H](c2ccccc2)[C@@H](CO)N1C(=O)C1CC1)C(=O)c1ccccn1 | 1.39
COc1ccc2c3c([nH]c2c1)[C@@H](CO)N(C(C)=O)CC31CCN(C(=O)Nc2ccc(F)cc2F)CC1 | 1.08
O=C(Nc1cccc(F)c1)N1CC(=O)N2[C@H](CO)[C@@H](c3ccc(-c4ccccc4)cc3)[C@H]2C1 | 0.802
COCC(=O)N1CC(=O)N2[C@H](CO)[C@H](c3ccc(C#Cc4cccc(OC)c4)cc3)[C@@H]2C1 | -2.34
Cc1ccccc1S(=O)(=O)N1CCCCN2[C@@H](CO)[C@H](c3ccc(-c4cccnc4)cc3)[C@@H]2C1 | 2.34
N#C[C@H]1[C@@H](c2ccc(C#Cc3ccc(F)cc3)cc2)[C@H](CO)N1C(=O)C1CCCC1 | 5.36
O=C(Nc1ccccc1)N1CCCCN2[C@H](CO)[C@H](c3ccc(-c4ccccc4)cc3)[C@@H]2C1 | 0.35
C[C@@H]1CN([C@H](C)CO)C(=O)c2cc(-c3cccc(C#N)c3)cnc2O[C@H]1CN(C)C(=O)C1CCOCC1 | -1.51
Cc1ccc(S(=O)(=O)N2[C@@H]3CNC[C@H]2C3c2ccc(-c3cccc(F)c3)cc2)cc1 (stereo partly specified) | 4.11
CN(C)CC(=O)N[C@H]1C=C[C@@H](CC(=O)NCc2ccc(Cl)cc2)O[C@H]1CO | 3.2
CCCC#Cc1ccc([C@@H]2[C@@H](CO)N3CCCCN(CC4CCOCC4)C[C@H]23)cc1 | 0.685
COc1ccc(NC(=O)N2CC(=O)N3[C@H](C2)[C@@H](c2ccc(Br)cc2)[C@@H]3CO)cc1 | -0.633
COc1cccc(C#Cc2ccc([C@@H]3[C@@H](C#N)N(C(=O)C4CCC4)[C@@H]3CO)cc2)c1 | 4.17
O=C(C1CC1)N1CC(=O)N2[C@@H](CO)[C@H](c3ccc(C#CCc4ccccc4)cc3)[C@@H]2C1 | -0.585
CO[C@H](CN(C)C(=O)Nc1ccc(Cl)cc1)[C@@H](C)CN(Cc1ccccc1Cl)[C@H](C)CO | 2
O=C(c1cccnc1)N1CC(=O)N2[C@H](CO)[C@@H](c3ccc(-c4ccccc4F)cc3)[C@H]2C1 | 0.116
O=S(=O)(c1ccccc1)N1CCCCN2[C@H](CO)[C@H](c3ccc(C#Cc4ccccc4)cc3)[C@H]2C1 | 1.92
O=C(c1ccc2c(c1)OCO2)N1CC(=O)N2[C@H](CO)[C@H](c3ccc(C#Cc4ccccc4)cc3)[C@@H]2C1 | -0.138
O=C(C[C@@H]1CC[C@H]2[C@@H](COC[C@@H](O)CN2Cc2nccs2)O1)NCc1ccccc1Cl | -0.57
O=C(CN1CCOCC1)N1CCCCN2[C@H](CO)[C@@H](c3ccc(C#Cc4ccccc4F)cc3)[C@@H]2C1 | -2.88
O=C(C[C@H]1C=C[C@H](NS(=O)(=O)c2ccccc2)[C@H](CO)O1)NCCN1CCCCC1 | -0.356
Cc1noc(C)c1S(=O)(=O)N(C)C[C@H]1OCCCC[C@H](C)Oc2ccc(NC(=O)CCC(F)(F)F)cc2C(=O)N([C@H](C)CO)C[C@@H]1C | 2.16
CCC(=O)N1CC(=O)N2[C@@H](CO)[C@H](c3ccc(C#CCc4ccccc4)cc3)[C@@H]2C1 | -3.78*
C[C@H](NC(=O)C[C@@H]1C[C@H]2c3cc(NS(=O)(=O)c4ccc(F)cc4)ccc3O[C@H]2[C@@H](CO)O1)c1ccccc1 | -1.78
